Our source for the binding signal values is paper PMC11006913.

Holding throughout (experiment): PBM; 200 nM protein, PBS
What all share (conditions): dsDNA, one strand shown

One assay deals with HOXB4 (Homo sapiens, UniProt P17483 148-234, V174I).
The next assay addresses T1, NKX2-4 (Homo sapiens, UniProt Q9H2Z4 175-261, T231S).
T1 sequence: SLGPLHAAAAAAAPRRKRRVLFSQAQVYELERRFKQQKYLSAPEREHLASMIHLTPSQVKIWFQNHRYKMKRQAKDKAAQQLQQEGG

For assay [1], the target named is HOXD13 (Homo sapiens, UniProt P35453 263-343, T313R).
Sequence of HOXD13 (Homo sapiens, UniProt P35453 263-343, T313R) (P35453 263-343 T313R): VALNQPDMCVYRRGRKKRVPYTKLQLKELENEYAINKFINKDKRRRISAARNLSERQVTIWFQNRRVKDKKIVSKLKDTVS
Assay [2] concerns the target HOXD13 (Homo sapiens, UniProt P35453 263-343).
Assay [3] deals with HOXD13 (Homo sapiens, UniProt P35453 263-343, T313A).
Sequence of HOXD13 (Homo sapiens, UniProt P35453 263-343, T313A) (P35453 263-343 T313A): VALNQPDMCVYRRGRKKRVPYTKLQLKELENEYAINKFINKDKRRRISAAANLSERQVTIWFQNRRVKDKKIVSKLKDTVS
Assay [4] deals with T2, NKX2-6 (Homo sapiens, UniProt A6NCS4 118-204).
T2 sequence: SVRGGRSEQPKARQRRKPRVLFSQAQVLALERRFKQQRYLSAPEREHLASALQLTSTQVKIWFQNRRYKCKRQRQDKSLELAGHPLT

Assay [5] has as its target T3, NKX2-6 (Homo sapiens, UniProt A6NCS4 118-204, F151L).
T3 sequence: T2 sequence with F34L

A further assay has as its target PITX2 (Homo sapiens, UniProt Q99697 72-157).

Positions count from the first letter of the chain named.

Sequence of HOXD13 (Homo sapiens, UniProt P35453 263-343) (P35453 263-343): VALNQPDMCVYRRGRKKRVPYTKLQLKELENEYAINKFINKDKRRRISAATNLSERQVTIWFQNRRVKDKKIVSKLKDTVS
Sequence of HOXB4 (P17483 148-234 V174I): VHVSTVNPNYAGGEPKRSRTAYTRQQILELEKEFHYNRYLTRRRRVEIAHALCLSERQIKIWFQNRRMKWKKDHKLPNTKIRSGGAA

Turning to TAATTGAA, the binding signal in the assay with HOXB4 is 13.6 upbm affinity estimate (log intensity, higher = more binding, comparable within an allelic series).
With ACGCTGCG, in the assay with NKX2-4, the binding signal was 9.6 upbm affinity estimate (log intensity, higher = more binding, comparable within an allelic series).
For the sequence GAGCTGGC, the binding signal in the assay with NKX2-4 was 9.66 upbm affinity estimate (log intensity, higher = more binding, comparable within an allelic series).
In the case of GCCCCCCA, the binding signal is 9.1 upbm affinity estimate (log intensity, higher = more binding, comparable within an allelic series) with HOXD13 [1]; 9.22 upbm affinity estimate (log intensity, higher = more binding, comparable within an allelic series) in the assay with HOXD13 [2]; 9.24 upbm affinity estimate (log intensity, higher = more binding, comparable within an allelic series) with HOXD13 [3].
Turning to GTCCTGCA, the binding signal in the assay with NKX2-6 [4] was 9.59 upbm affinity estimate (log intensity, higher = more binding, comparable within an allelic series); in the assay with NKX2-6 [5], 9.4 upbm affinity estimate (log intensity, higher = more binding, comparable within an allelic series).
Consider CGCGCGAG, for which the binding signal was 9.52 upbm affinity estimate (log intensity, higher = more binding, comparable within an allelic series) with HOXD13 [1]; 9.48 upbm affinity estimate (log intensity, higher = more binding, comparable within an allelic series) in the assay with HOXD13 [2]; 9.67 upbm affinity estimate (log intensity, higher = more binding, comparable within an allelic series) with HOXD13 [3].
On to ACGGAAGG, for which the binding signal with PITX2 was 7.95 upbm affinity estimate (log intensity, higher = more binding, comparable within an allelic series).
Regarding CTGCCAGC, the binding signal with NKX2-6 [4] was 9.39 upbm affinity estimate (log intensity, higher = more binding, comparable within an allelic series); with PITX2, 8.09 upbm affinity estimate (log intensity, higher = more binding, comparable within an allelic series); in the assay with NKX2-6 [5] it was 9.37 upbm affinity estimate (log intensity, higher = more binding, comparable within an allelic series).
